# Calls of active or inactive are those of the source. Calls follow the shape of the dose curve; as a rule, active = well fitted cell-killing curve with a large enough effect; inconclusive = small, poorly fitted or top-dose-only effect; inactive = flat fitted curve, though single readings scatter.
# Experiment: Cell Viability - LYMP1-002 - Assay at 24 hr (AID 993)
# Details: LYMP1-002 lymphoblastoid cells viability; series mostly up to 92.2 µM; activity change, negative = cytotoxicity: at the top concentration
# From the text: NIH Chemical Genomics Center [NCGC]
# NIH Molecular Libraries Screening Centers Network [MLSCN]
# National Institutes of Environmental Health Sciences [NIEHS]
# National Toxicology Program [NTP]
# We have developed a 1536-well cell-based assay for quantitative high throughput screening (qHTS) against a number of cell lines to determine in vitro cytotoxicity of small molecules. This particular assay uses a human lymphoblastoid cell line (LYMP1-002) purchased from Coriell Institute for Medical Research.
# NCGC Assay Protocol Summary:
# The CellTiter-Glo luminescent cell viability assay (Promega) is a homogeneous method to measure the number of viable cells in culture. The end point readout of this assay is based on quantitation of intracellular ATP, an indicator of metabolic activity, using the luciferase reaction. Luciferase catalyzes the oxidation of beetle Luciferin to oxyluciferin and light in the presence of ATP. The luminescent signal is proportional to amount of ATP present.
# Using the CellTiter-Glo luminescent cell viability assay, the amount of cellular ATP was measured in the lymphoblastoid cell line with complete culture medium following compound treatment for 24 hours. The assay was performed in opaque white Kalypsys 1536-well plates. In the screen, tetraoctylammonium bromide was used as positive control. Library compounds were measured for their ability to cause acute toxicity in the cell line, as reflected by a decrease in intracellular ATP levels, in a concentration-dependent manner. […] AC50 values were determined from concentration-response data modeled with the standard Hill equation.
# qHTS protocol for CellTiter Glo lymphoblastoid cellular assay
# [Step] [Parameter] [Value] [Description]
# 1. Reagent; 5 uL; 2500 lymphoblastoid cells/well
# 2. Time; 5 hr; 37 C incubation
# 4. Controls; 23 nL; Tetraoctylammonium bromide 6.4pM to 92 uM
# 5. Time; 24 hr; 37 C incubation
# 6. Reagent; 5 uL; CellTiter Glo reagent
# 7. Time; 30 min; Room Temperature
# 8. Detection; Luminescence; Viewlux plate reader
# Keywords: cell viability, cytotoxicity, lymphoblastoid cell line, luminescence, NTPHTS, NTPHTS_NCGC, NIEHS, DSSTox, MLSMR, MLSCN, NIH Roadmap, qHTS, NCGC
# % is scaled to controls: 0 for no effect and ±100 for the full control effect; potency is read from the fitted curve at half-maximal effect.
SMILES,"activity change, negative = cytotoxicity",Potency
CO/N=C(/C(=O)N[C@@H]1C(=O)N2C(C(=O)O)=C(COC(N)=O)CS[C@H]12)c1ccco1,-7.05% (inactive),
COC(=O)c1ccccc1O,-0.657% (inactive),
ClC(Cl)Cl,-3.85% (inactive),
C/C=C/C=C/C(=O)O,-2.58% (inactive),
O=P(O)(O)O,2.97% (inactive),
OC[C@H]1O[C@@H]2O[C@H]3[C@H](O)[C@@H](O)[C@@H](O[C@H]4[C@H](O)[C@@H](O)[C@@H](O[C@H]5[C@H](O)[C@@H](O)[C@@H](O[C@H]6[C@H](O)[C@@H](O)[C@@H](O[C@H]7[C@H](O)[C@@H](O)[C@@H](O[C@H]1[C@H](O)[C@H]2O)O[C@@H]7CO)O[C@@H]6CO)O[C@@H]5CO)O[C@@H]4CO)O[C@@H]3CO,8.07% (inactive),
CCOC(C)OCC,0.532% (inactive),
CC(C)O,10.5% (inactive),
Nc1ncnc2c1ncn2[C@H]1CC[C@@H](CO)O1,11.5% (inactive),
C=C1C(CCl)(CCl)C2(Cl)C(Cl)C(Cl)C1(Cl)C2(Cl)Cl (configuration not stated),,50.1 µM (active)
OCl,3.45% (inactive),
Cc1ncc[nH]1,-5.21% (inactive),
Oc1cccc(O)c1O,-19.7% (inactive),
CCCCO,,inactive
CC(C)(C)CC(C)(C)c1ccc(OCCO)cc1,-10.3% (inactive),
c1ccc2ccccc2c1,-3.39% (inactive),
OB(O)O,-2.8% (inactive),
C[C@H]1O[C@@H](O[C@H]2[C@@H](O)C[C@H](O[C@H]3[C@@H](O)C[C@H](O[C@H]4CC[C@@]5(C)[C@H](CC[C@@H]6[C@@H]5C[C@@H](O)[C@]5(C)[C@@H](C7=CC(=O)OC7)CC[C@]65O)C4)O[C@@H]3C)O[C@@H]2C)C[C@H](O)[C@@H]1O,,0.158 µM (active)
OCC(O)CO,,inactive

SMILES,"activity change, negative = cytotoxicity",Potency
O=c1n(CC2CO2)c(=O)n(CC2CO2)c(=O)n1CC1CO1 (configuration not stated),,39.8 µM (active)
NCCN,1.07% (inactive),
O.O.O.O.O.O.O.O=S(=O)([O-])[O-].[Co+2],-11% (inactive),
C[C@H](CCC(=O)O)[C@H]1CC[C@H]2[C@@H]3CC[C@@H]4C[C@H](O)CC[C@]4(C)[C@H]3C[C@H](O)[C@]12C,-3.1% (inactive),
CO,2.16% (inactive),
OCc1ccccc1,-5.6% (inactive),
Cc1ccc(S(=O)(=O)O)cc1C,6.83% (inactive),
CCCCC,5.64% (inactive),
CC1=CC(=O)NS(=O)(=O)O1,-1.55% (inactive),
CC/C=C\C/C=C\C/C=C\CCCCCCCC(=O)O,-18.2% (inactive),
C[C@H](CCC(=O)O)[C@H]1CC[C@H]2[C@@H]3[C@H](O)C[C@@H]4C[C@H](O)CC[C@]4(C)[C@H]3C[C@H](O)[C@]12C,4.88% (inactive),
Nc1nccs1,2.2% (inactive),
CC1=CCC2CC1C2(C)C (configuration not stated),-4.12% (inactive),
[O-][N+](=Nc1ccccc1)c1ccccc1,1.89% (inactive),
NC(N)=O,9.99% (inactive),
Nc1ccc(N=Nc2ccccc2)c(N)n1,-6.37% (inactive),
Oc1ccc(/C=C/c2cc(O)cc(O)c2)cc1,-9.59% (inactive),
CC[C@H]1OC(=O)[C@H](C)[C@@H](O[C@H]2C[C@@](C)(OC)[C@@H](O)[C@H](C)O2)[C@H](C)[C@@H](O[C@@H]2O[C@H](C)C[C@H](N(C)C)[C@H]2O)[C@](C)(O)C[C@@H](C)CN(C)[C@H](C)[C@@H](O)[C@]1(C)O,-7.05% (inactive),

# — PubChem BioAssay (NCATS)
